Assay [1] in a line: NCI Yeast Anticancer Drug Screen. Data for the rad50 strain (AID 155).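 Further: 0% = growth of vehicle-only cultures of the same strain.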 Particulars: S. cerevisiae rad50 strain growth inhibition; at 50.0 µM; active compounds read high. In short, it runs like this: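 Compounds were tested on a yeast strain with an engineered DNA damage repair alteration; the reported value is growth inhibition normalised to vehicle treatment.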
Assay [2] can be described thus: NCI Yeast Anticancer Drug Screen. Data for the mec2-1 strain (AID 157). As to conditions: S. cerevisiae mec2-1 strain, at 50.0 µM, active compounds read high. The gist of the method:
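Growth inhibition is read against vehicle-treated controls after compound exposure of the mec2-1 yeast strain, which is defective in DNA damage repair or cell cycle control.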

The nature of assay [3]: NCI Yeast Anticancer Drug Screen. Data for the sgs1 mgt1 strain (AID 161).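 Further: 0% = growth of cultures given vehicle only.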 As to conditions: S. cerevisiae sgs1 mgt1 strain, at 50.0 µM, active compounds read high. The gist of the method:
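Yeast cells carrying a defined DNA-repair defect were exposed to test compounds. Growth inhibition was measured relative to vehicle-treated controls.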

The nature of assay [4]: NCI Yeast Anticancer Drug Screen. Data for the cln2 rad14 strain (AID 165).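 Further: 0% = growth equal to vehicle treated cultures.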 Particulars: S. cerevisiae cln2 rad14 strain, at 50.0 µM, active compounds read high. The gist of the method:
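Growth inhibition, relative to vehicle-treated controls, is the read-out. The test organism is a yeast strain with defined genetic alterations, cln2 rad14.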

The nature of assay [5]: NCI Yeast Anticancer Drug Screen. Data for the bub3 strain (AID 167). Particulars: S. cerevisiae bub3 mutant strain, at 50.0 µM, active compounds read high. In short, it runs like this:
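Growth of a checkpoint-deficient yeast mutant is measured after compound exposure. Values represent inhibition relative to vehicle.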

Assay [6] can be described thus: NCI Yeast Anticancer Drug Screen. Data for the mlh1 rad18 strain (AID 175). As to conditions: S. cerevisiae mlh1 rad18 strain growth inhibition; at 50.0 µM; active compounds read high. In short, it runs like this: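 Cells of a genetically altered yeast strain, deficient in DNA damage repair, were treated with compound. Their growth was then compared with that of vehicle-treated cultures to give inhibition.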

Structures are written as SMILES. Values joined by “and” are separate entries in the source; they are usually repeats but may differ in a detail not shown here. Equal values may be shown once. This is part of a sample that, as a whole, favours compounds with a hit. Of some 79,000 tested, about 15% had one in any assay. Unmarked numbers belong to inactive results. Active and inactive are the calls of the source. No stated cut-off is given here; in the data, active means growth inhibition above about 70%; inactive means the rest.

As for `N#CN1CC(C(=O)N2CCCCC2)C=C2c3cccc4[nH]cc(c34)CC21` (centres undefined), the growth inhibition in assay [1] is 9.5%; in assay [2], -10.8%; in assay [3], 34.5%; in assay [4] it was 0.05%; in assay [5], 8.95%; in assay [6] it was 10.9%.
`O=C(CC(=O)C(F)(F)F)c1cccs1.O=C(CC(=O)C(F)(F)F)c1cccs1.O=C(CC(=O)C(F)(F)F)c1cccs1.[Eu]`: the growth inhibition in assay [1] is 27.7%; in assay [2], 37.6%; in assay [3], 39.5%; in assay [4], 9.4%; in assay [5], 39%; in assay [6], 23.1%.
Turning to `Cc1ccccc1N`, the growth inhibition in assay [1] is 4.1%; in assay [2] it was -14.4%; in assay [3], -1.15%; in assay [4], -1.7%; in assay [5], -1.55%; in assay [6], 4.4%.
As to `CC(C)NCC(=O)c1ccc(O)c(O)c1`, the growth inhibition in assay [1] was 4.9% and -5.1%; in assay [2] it was -19.3% and 4.45%; in assay [3], -21.8%; in assay [4], -7.25%; in assay [5] it was -26.1%; in assay [6] it was 7.7% and -10.9%.
For the molecule `COc1ccc(CO)cc1`, the growth inhibition is -1.5% in assay [1]; -10.1% in assay [2]; 11.3% in assay [3]; -12.8% in assay [4]; -17.3% in assay [5]; -13.7% in assay [6].
With `CCCCSP(SCCCC)N1CCCCC1`, the growth inhibition was 94.7% (active) in assay [1]; 89.4% (active) in assay [2]; 91.3% (active) in assay [3]; 31.1% in assay [4]; 79.8% (active) in assay [5]; 88% (active) in assay [6].
Take `ClCc1cccc2ccccc12`: the growth inhibition in assay [1] was -28.7%; in assay [2] it was -4.7%; in assay [3], -26.1%; in assay [4] it was -6.05%; in assay [5] it was -7.6%; in assay [6], -39%.
In the case of `CC(=O)CC(C)=O.CC(=O)CC(C)=O.CC(=O)CC(C)=O.[Co]`, the growth inhibition in assay [1] is -27.8% and 13.9%; in assay [2], -50.8% and -4.9%; in assay [3] it was -4.85% and 26.6%; in assay [4], -20.4% and -16.4%; in assay [5] it was -45% and 23.6%; in assay [6], -10.2% and 21.3%.
For `CNC(C)C(O)c1ccccc1` (centres undefined), the growth inhibition in assay [1] is 15.3% and 4.1%; in assay [2] it was -14.3% and -2.1%; in assay [3] it was 7.45% and -21.6%; in assay [4] it was 14.9% and 10.5%; in assay [5], 10% and -5.85%; in assay [6], 13.3% and 8.9%.
Consider `Cc1ccc(-n2cnc3c(N(CCCl)CCCl)ncnc32)cc1`, for which the growth inhibition in assay [1] is 10.3%; in assay [2], 0.55%; in assay [3], -1.45%; in assay [4], 5.55%; in assay [5], 23.5%; in assay [6] it was -3.15%.
As for `CC(C)N(C#N)C(C)C`, the growth inhibition is 16.6% in assay [1]; -0.75% in assay [2]; 1.85% in assay [3]; 9.6% in assay [4]; 0.25% in assay [5]; 6.25% in assay [6].
Consider `Oc1ccc(Cc2ccc(O)cc2)cc1`, for which the growth inhibition in assay [1] was -0.2%; in assay [2], -3.4%; in assay [3], -0.3%; in assay [4], -16.3%; in assay [5], -3.1%; in assay [6], 5.85%.
For the molecule `CC(N)c1ccccc1` (centres undefined), the growth inhibition in assay [1] is -5.95% and 39.2%; in assay [2], -6.55% and 3%; in assay [3], 11% and 28%; in assay [4], -23.1% and 17.1%; in assay [5], -10.3% and 38.8%; in assay [6], 2.8% and 37.6%.
Take `CC(C)[C@](O)(C(=O)OCC1=CC[N+]2([O-])CC[C@@H](O)[C@@H]12)[C@H](C)O` (some centres undefined): the growth inhibition in assay [1] was -10.2%; in assay [2], -46.3%; in assay [3], 4.35%; in assay [4], -0.85%; in assay [5], -26.2%; in assay [6], -10.2%.
On to `OCC[N+]12CN3CN(CN(C3)C1)C2`, for which the growth inhibition in assay [1] is 21.9%; in assay [2], 6.3%; in assay [3], 20.1%; in assay [4], 16.9%; in assay [5] it was 4.55%; in assay [6] it was 15.7%.
For `CC(C)CC(=O)[O-].CC(C)CC(=O)[O-].N.N.N.N.[Co+3].[O-][Cl+3]([O-])([O-])O.[O-][Cl+3]([O-])([O-])[O-]`, the growth inhibition was -23.6% in assay [1]; -6.2% in assay [2]; -42.2% in assay [3]; -20.9% in assay [4]; -16.2% in assay [5]; -14.8% in assay [6].
As to `CCCNC(Cc1ccccc1)c1ccccc1` (centres undefined), the growth inhibition in assay [1] is -7.95%; in assay [2], -9.25%; in assay [3], 3.4%; in assay [4], -10.1%; in assay [5], -0.7%; in assay [6] it was -1%.
As to `CC(C)[N+](C)(CCC(C(=O)N(C)C)(c1ccccc1)c1ccccc1)C(C)C`, the growth inhibition is 18.6% in assay [1]; -1.55% in assay [2]; 4.7% in assay [3]; 13.3% in assay [4]; -16% in assay [5]; 24.4% in assay [6].
On to `COc1ccc(N=NC(=O)NC(CC(C)C)C(=O)NCC(=O)O)cc1` (centres undefined), for which the growth inhibition was -0.8% in assay [1]; 2.45% in assay [2]; 10.4% in assay [3]; 28.8% in assay [4]; 5.35% in assay [5]; 5.35% in assay [6].
For the molecule `O=S(=O)(O)O.[W]`, the growth inhibition was 27.2% in assay [1]; -7.55% in assay [2]; 14.3% in assay [3]; -5.65% in assay [4]; 18% in assay [5]; -8.95% in assay [6].
For the molecule `NCCN1CC2CCC(CC2)C1`, the growth inhibition was -53.1% in assay [1]; -48.3% in assay [2]; -27.1% in assay [3]; -5.75% in assay [4]; -3.55% in assay [5]; -11.7% in assay [6].
`CC1=CC23C(COC(=O)C24CO4)C(C(=O)O)=CC3C1C` (centres undefined) (tested in a mixture with another compound): the growth inhibition is 38% in assay [1]; 29% in assay [2]; 34.5% in assay [3]; 33.4% in assay [4]; 17.9% in assay [5]; 30.4% in assay [6].
As for `CCCCOP(=O)(NCCOC)OCCCC`, the growth inhibition in assay [1] was -0.05%; in assay [2], 8.05%; in assay [3], -3.1%; in assay [4] it was 6.9%; in assay [5], 5.25%; in assay [6] it was 10.2%.
On to `CNC(=S)P(c1ccccc1)c1ccccc1`, for which the growth inhibition in assay [1] is 9.4%; in assay [2] it was 15.2%; in assay [3], 7.1%; in assay [4], 22.4%; in assay [5], 13.4%; in assay [6] it was 10.4%.
Take `COc1cc2[nH]cc(CN(C)C)c2cc1OC`: the growth inhibition in assay [1] was 3%; in assay [2] it was -0.55%; in assay [3] it was -11.2%; in assay [4] it was -18.9%; in assay [5], -0.25%; in assay [6] it was -7.35%.
On to `Cc1cc(N(C)CCCl)ccc1N=Nc1ccccc1C(=O)O`, for which the growth inhibition in assay [1] is 36.5%; in assay [2], 10.8%; in assay [3], 36.8%; in assay [4] it was 6%; in assay [5], 23.4%; in assay [6] it was 18.8%.
Turning to `CN1CCCC(OC(=O)C(c2ccccc2)C2(O)CCCC2)C1` (centres undefined), the growth inhibition in assay [1] is 30.6%; in assay [2], -9.55%; in assay [3] it was 27.1%; in assay [4] it was -27.9%; in assay [5], -1.85%; in assay [6], 16.8%.
As for `CN1CCC(C(O)(c2ccccc2)c2ccccc2)CC1`, the growth inhibition is -1.95% in assay [1]; -11.3% in assay [2]; 12.3% in assay [3]; -39.1% in assay [4]; -6.45% in assay [5]; -25.4% in assay [6].
For the molecule `O=C1CC(c2cccc(Br)c2)n2cccc21` (centres undefined), the growth inhibition in assay [1] is 9.9%; in assay [2], -1.1%; in assay [3], 9.95%; in assay [4], 37.5%; in assay [5] it was 13.8%; in assay [6], -5.7%.
`CCCC[As](CCCC)SC1OC(COC(C)=O)C(OC(C)=O)C(OC(C)=O)C1OC(C)=O` (centres undefined): the growth inhibition was 98.6% (active) in assay [1]; 98.7% (active) in assay [2]; 98.8% (active) in assay [3]; 96.9% (active) in assay [4]; 98.5% (active) in assay [5]; 98.1% (active) in assay [6].
For `O=[N+]([O-])c1ccc([Se]c2ncccn2)c([N+](=O)[O-])c1`, the growth inhibition was -14.8% in assay [1]; 1.95% in assay [2]; -19.4% in assay [3]; -8.75% in assay [4]; -3.15% in assay [5]; 0.5% in assay [6].
Consider `CCOC(CNC(=O)c1ccc(S(=O)(=O)F)cc1)OCC`, for which the growth inhibition in assay [1] is -4.4%; in assay [2], 27.6%; in assay [3] it was 22.1%; in assay [4], -5.9%; in assay [5] it was 42.8%; in assay [6], 26.4%.
`NC1=C(N2CC2)C(=O)C(N)=C(N2CC2)C1=O`: the growth inhibition in assay [1] is 9.1%; in assay [2] it was -21.4%; in assay [3], -8.4%; in assay [4] it was 7.9%; in assay [5], -25.6%; in assay [6] it was -12.7%.
For the molecule `CCC1(/C(C)=C/C(C)C)C(=O)NC(=O)NC1=O`, the growth inhibition in assay [1] was 15.8% and 16.3%; in assay [2], 12.8% and 4.6%; in assay [3] it was 1% and 6.15%; in assay [4], 8.8% and -11.4%; in assay [5], 4.65% and 2.35%; in assay [6], 4.15% and 5.05%.

The record behind these values is PubChem BioAssay (NCI).
